Paper PMC7862700, “An all-to-all approach to the identification of sequence-specific readers for epigenetic DNA modifications on cytosine”

Assays:
Assay in all cases: DAPPL (digital affinity profiling via proximity ligation, sequencing); 10 mM Tris-HCl pH 7.5, 50 mM NaCl, 1 mM DTT, 4% glycerol, room temperature, 30 min; GST-TFs on glutathione beads, 16-mer random dsDNA library, 0.1% formaldehyde crosslink after washing; high values mean tight binding
Conditions in all cases: protein: recombinant; tags: N-terminal GST; dsDNA, one strand shown
FLI1 = target: T1, FLI1 (Homo sapiens, UniProt Q01543 1-452)
T1 sequence: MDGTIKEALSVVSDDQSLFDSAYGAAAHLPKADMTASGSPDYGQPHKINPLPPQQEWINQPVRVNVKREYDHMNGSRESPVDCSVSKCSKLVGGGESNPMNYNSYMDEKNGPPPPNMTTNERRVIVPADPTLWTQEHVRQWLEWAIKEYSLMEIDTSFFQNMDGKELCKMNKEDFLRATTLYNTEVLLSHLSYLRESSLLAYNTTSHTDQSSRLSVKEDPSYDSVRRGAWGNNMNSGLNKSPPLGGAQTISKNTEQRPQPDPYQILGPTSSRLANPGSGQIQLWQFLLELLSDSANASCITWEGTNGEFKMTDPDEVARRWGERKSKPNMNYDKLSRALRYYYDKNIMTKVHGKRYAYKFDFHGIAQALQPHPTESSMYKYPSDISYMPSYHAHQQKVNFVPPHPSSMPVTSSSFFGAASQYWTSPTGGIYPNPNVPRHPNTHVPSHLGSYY
How it was run: (§1)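 Human transcription factors carrying a GST fusion were produced in yeast, bound to glutathione beads, tagged with DNA barcodes and pooled together with a tag-only sample. Each pool was held with 200 nmole of a random double-stranded 16-mer DNA library in Tris/NaCl/DTT/glycerol buffer for 30 min at room temperature, then washed, crosslinked in 0.1% formaldehyde, proximity-ligated with BsaI/T4 ligase (1 h, 37 °C), PCR-amplified and sequenced on an Illumina NextSeq500. Binding signal is the read frequency of each hexamer for a given factor divided by its frequency in the tag-only sample.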

ELK1 = target: T2, ELK1 (Homo sapiens, UniProt P19419 1-428)
T2 sequence: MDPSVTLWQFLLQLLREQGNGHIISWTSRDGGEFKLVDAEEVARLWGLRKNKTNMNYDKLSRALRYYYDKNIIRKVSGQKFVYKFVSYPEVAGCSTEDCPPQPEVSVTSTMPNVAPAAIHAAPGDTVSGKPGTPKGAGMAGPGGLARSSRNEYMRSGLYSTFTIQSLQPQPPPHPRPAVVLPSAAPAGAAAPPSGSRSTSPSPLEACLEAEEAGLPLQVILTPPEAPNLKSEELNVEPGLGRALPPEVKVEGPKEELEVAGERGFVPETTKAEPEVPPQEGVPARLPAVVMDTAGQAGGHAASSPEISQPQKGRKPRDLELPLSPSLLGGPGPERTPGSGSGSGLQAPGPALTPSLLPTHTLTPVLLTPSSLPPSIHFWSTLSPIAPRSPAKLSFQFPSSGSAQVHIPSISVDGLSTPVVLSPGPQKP
How it was run: as §1

GABPA = target: T3, GABPA (Homo sapiens, UniProt Q06546 1-454)
T3 sequence: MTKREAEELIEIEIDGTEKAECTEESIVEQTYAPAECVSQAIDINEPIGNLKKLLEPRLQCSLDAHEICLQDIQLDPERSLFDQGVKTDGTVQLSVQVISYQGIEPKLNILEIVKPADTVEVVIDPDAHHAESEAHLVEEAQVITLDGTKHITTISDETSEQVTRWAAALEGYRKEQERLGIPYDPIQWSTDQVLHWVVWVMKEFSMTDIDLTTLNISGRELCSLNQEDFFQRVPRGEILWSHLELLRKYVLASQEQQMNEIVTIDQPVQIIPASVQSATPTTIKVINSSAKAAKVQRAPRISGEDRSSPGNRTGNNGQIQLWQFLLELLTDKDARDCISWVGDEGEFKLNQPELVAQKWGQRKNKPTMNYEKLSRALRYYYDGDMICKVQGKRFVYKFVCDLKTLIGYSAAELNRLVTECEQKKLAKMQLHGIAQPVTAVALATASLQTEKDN
How it was run: as §1

ERG = target: T4, ERG (Homo sapiens, UniProt P11308 1-479)
T4 sequence: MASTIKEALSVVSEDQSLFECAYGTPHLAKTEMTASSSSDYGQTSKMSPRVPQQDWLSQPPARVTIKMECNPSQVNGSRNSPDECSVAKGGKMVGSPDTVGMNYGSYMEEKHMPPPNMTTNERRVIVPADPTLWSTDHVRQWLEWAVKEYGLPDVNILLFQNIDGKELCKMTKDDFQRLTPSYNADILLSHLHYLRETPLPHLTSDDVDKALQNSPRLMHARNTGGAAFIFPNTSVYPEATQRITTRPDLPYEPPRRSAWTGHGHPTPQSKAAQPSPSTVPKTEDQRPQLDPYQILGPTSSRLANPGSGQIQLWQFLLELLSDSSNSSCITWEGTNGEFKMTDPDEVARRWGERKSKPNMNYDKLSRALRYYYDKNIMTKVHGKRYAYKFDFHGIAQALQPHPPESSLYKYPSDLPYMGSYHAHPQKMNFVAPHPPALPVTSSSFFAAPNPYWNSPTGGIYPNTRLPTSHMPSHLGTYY
How it was run: as §1

ELF1 = ELF1 (Homo sapiens, UniProt P32519 1-619)
Chain of ELF1 (P32519 whole entry): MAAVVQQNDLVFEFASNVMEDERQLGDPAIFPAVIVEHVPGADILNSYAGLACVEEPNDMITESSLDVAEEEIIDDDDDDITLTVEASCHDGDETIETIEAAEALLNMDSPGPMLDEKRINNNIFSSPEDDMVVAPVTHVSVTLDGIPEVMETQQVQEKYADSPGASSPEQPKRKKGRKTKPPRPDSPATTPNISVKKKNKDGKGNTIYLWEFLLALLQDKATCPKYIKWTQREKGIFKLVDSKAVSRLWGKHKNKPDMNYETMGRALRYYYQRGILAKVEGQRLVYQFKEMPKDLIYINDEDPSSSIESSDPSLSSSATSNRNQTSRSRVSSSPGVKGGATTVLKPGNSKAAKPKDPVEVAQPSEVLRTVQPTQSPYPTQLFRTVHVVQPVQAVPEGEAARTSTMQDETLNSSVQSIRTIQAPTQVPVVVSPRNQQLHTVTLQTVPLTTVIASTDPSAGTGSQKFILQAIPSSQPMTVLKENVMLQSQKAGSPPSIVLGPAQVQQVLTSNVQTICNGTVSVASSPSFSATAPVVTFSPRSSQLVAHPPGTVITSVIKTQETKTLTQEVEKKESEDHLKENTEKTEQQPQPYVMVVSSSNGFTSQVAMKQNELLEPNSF
How it was run: as §1

EHF = target: T5, EHF (Homo sapiens, UniProt Q9NZC4 1-300)
T5 sequence: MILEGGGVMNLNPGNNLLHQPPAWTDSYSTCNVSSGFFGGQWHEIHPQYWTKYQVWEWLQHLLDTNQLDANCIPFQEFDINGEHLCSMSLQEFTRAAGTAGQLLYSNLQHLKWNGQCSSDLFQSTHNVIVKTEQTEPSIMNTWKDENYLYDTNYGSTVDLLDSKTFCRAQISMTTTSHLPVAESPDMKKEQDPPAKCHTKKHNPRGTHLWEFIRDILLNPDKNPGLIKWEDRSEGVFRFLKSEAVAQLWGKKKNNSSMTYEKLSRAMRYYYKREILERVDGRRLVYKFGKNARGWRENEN
How it was run: as §1

SPI1 = SPI1 (Homo sapiens, UniProt P17947 1-270)
How it was run: as §1

SPIB = SPIB (Homo sapiens, UniProt Q01892 1-262)
Chain of SPIB (Q01892 whole entry): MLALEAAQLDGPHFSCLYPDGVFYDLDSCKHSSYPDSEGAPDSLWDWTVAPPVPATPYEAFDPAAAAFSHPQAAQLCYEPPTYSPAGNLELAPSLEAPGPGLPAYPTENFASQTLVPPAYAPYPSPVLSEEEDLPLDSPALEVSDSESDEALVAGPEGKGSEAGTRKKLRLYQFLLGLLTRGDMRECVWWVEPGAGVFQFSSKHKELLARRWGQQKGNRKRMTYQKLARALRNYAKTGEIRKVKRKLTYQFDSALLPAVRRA
How it was run: as §1

ELK3 = target: T6, ELK3 (Homo sapiens, UniProt P41970 1-407)
T6 sequence: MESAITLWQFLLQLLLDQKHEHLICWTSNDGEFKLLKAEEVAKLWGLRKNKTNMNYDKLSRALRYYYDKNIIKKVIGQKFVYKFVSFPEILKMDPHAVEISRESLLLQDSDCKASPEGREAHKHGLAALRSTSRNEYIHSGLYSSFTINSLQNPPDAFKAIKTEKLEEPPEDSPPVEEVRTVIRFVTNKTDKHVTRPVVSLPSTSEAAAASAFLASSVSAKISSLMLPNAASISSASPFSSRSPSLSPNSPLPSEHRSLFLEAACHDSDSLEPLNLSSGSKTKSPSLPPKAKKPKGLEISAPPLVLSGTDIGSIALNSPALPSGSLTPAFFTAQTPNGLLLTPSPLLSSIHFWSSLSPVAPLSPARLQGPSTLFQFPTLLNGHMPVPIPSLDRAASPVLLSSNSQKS
How it was run: as §1

| Sequence | binding signal (FLI1) | binding signal (ELK1) | binding signal (GABPA) | binding signal (ERG) | binding signal (ELF1) | binding signal (EHF) | binding signal (SPI1) | binding signal (SPIB) | binding signal (ELK3) |
| --- | --- | --- | --- | --- | --- | --- | --- | --- | --- |
| TCACAC | 1.31 fold enrichment (6-mer frequency, TF over GST control) | 1.19 fold enrichment (6-mer frequency, TF over GST control) | 1.34 fold enrichment (6-mer frequency, TF over GST control) | 1.31 fold enrichment (6-mer frequency, TF over GST control) | 1.32 fold enrichment (6-mer frequency, TF over GST control) | 1.3 fold enrichment (6-mer frequency, TF over GST control) | 1.23 fold enrichment (6-mer frequency, TF over GST control) | 1.29 fold enrichment (6-mer frequency, TF over GST control) | 1.46 fold enrichment (6-mer frequency, TF over GST control) |
| CTATGG | 1.25 fold enrichment (6-mer frequency, TF over GST control) | 1.14 fold enrichment (6-mer frequency, TF over GST control) | 1.21 fold enrichment (6-mer frequency, TF over GST control) | 1.15 fold enrichment (6-mer frequency, TF over GST control) | 1.19 fold enrichment (6-mer frequency, TF over GST control) | 1.3 fold enrichment (6-mer frequency, TF over GST control) | 1.17 fold enrichment (6-mer frequency, TF over GST control) | 1.19 fold enrichment (6-mer frequency, TF over GST control) | 1.2 fold enrichment (6-mer frequency, TF over GST control) |
| CCAATA | 1.24 fold enrichment (6-mer frequency, TF over GST control) | 1.17 fold enrichment (6-mer frequency, TF over GST control) | 1.25 fold enrichment (6-mer frequency, TF over GST control) | 1.26 fold enrichment (6-mer frequency, TF over GST control) | 1.25 fold enrichment (6-mer frequency, TF over GST control) | 1.25 fold enrichment (6-mer frequency, TF over GST control) | 1.2 fold enrichment (6-mer frequency, TF over GST control) | 1.24 fold enrichment (6-mer frequency, TF over GST control) | 1.28 fold enrichment (6-mer frequency, TF over GST control) |
| CTTTGA | 1.29 fold enrichment (6-mer frequency, TF over GST control) | 1.22 fold enrichment (6-mer frequency, TF over GST control) | 1.26 fold enrichment (6-mer frequency, TF over GST control) | 1.26 fold enrichment (6-mer frequency, TF over GST control) | 1.26 fold enrichment (6-mer frequency, TF over GST control) | 1.16 fold enrichment (6-mer frequency, TF over GST control) | 1.21 fold enrichment (6-mer frequency, TF over GST control) | 1.24 fold enrichment (6-mer frequency, TF over GST control) | 1.15 fold enrichment (6-mer frequency, TF over GST control) |
| CCTTCC | 2.45 fold enrichment (6-mer frequency, TF over GST control) | 2.68 fold enrichment (6-mer frequency, TF over GST control) | 2.22 fold enrichment (6-mer frequency, TF over GST control) | 3.03 fold enrichment (6-mer frequency, TF over GST control) | 2.39 fold enrichment (6-mer frequency, TF over GST control) | 2.75 fold enrichment (6-mer frequency, TF over GST control) | 2.48 fold enrichment (6-mer frequency, TF over GST control) | 2.75 fold enrichment (6-mer frequency, TF over GST control) | 2.47 fold enrichment (6-mer frequency, TF over GST control) |
| AAAAAG | 1.18 fold enrichment (6-mer frequency, TF over GST control) | 1.18 fold enrichment (6-mer frequency, TF over GST control) | 1.25 fold enrichment (6-mer frequency, TF over GST control) | 1.19 fold enrichment (6-mer frequency, TF over GST control) | 1.13 fold enrichment (6-mer frequency, TF over GST control) | 1.22 fold enrichment (6-mer frequency, TF over GST control) | 1.72 fold enrichment (6-mer frequency, TF over GST control) | 1.29 fold enrichment (6-mer frequency, TF over GST control) | 1.2 fold enrichment (6-mer frequency, TF over GST control) |
| CAATAC | 1.25 fold enrichment (6-mer frequency, TF over GST control) | 1.29 fold enrichment (6-mer frequency, TF over GST control) | 1.23 fold enrichment (6-mer frequency, TF over GST control) | 1.23 fold enrichment (6-mer frequency, TF over GST control) | 1.24 fold enrichment (6-mer frequency, TF over GST control) | 1.2 fold enrichment (6-mer frequency, TF over GST control) | 1.25 fold enrichment (6-mer frequency, TF over GST control) | 1.17 fold enrichment (6-mer frequency, TF over GST control) | 1.28 fold enrichment (6-mer frequency, TF over GST control) |
| CATTTA | 1.28 fold enrichment (6-mer frequency, TF over GST control) | 1.23 fold enrichment (6-mer frequency, TF over GST control) | 1.31 fold enrichment (6-mer frequency, TF over GST control) | 1.25 fold enrichment (6-mer frequency, TF over GST control) | 1.27 fold enrichment (6-mer frequency, TF over GST control) | 1.32 fold enrichment (6-mer frequency, TF over GST control) | 1.26 fold enrichment (6-mer frequency, TF over GST control) | 1.18 fold enrichment (6-mer frequency, TF over GST control) | 1.23 fold enrichment (6-mer frequency, TF over GST control) |
